# Data reported in PubChem BioAssay AID1347383 (Zoeller Lab, School of Medicine, Boston University, 2020).
# The source made the active and inactive calls.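 The calls were made as follows: active = cell survival after UV exposure 2 SD above solvent-only control wells at 10 µM, confirmed on one or two repeats; inactive = the rest.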
# Experiment: protection of CHO cells from pyrene-fatty acid UV killing, primary screen, phospholipid biosynthesis inhibitor project, ZR-82 cells, Analyticon library, screen 2 (AID 1347383);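 also: survival reflects blocked phospholipid synthesis cutting uptake of the phototoxic fatty acid; compound and fatty acid exposure 3 h then viability read next day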
# Details: ZR-82 CHO cells, CellTiter Blue, at 10 µM, peroxisome-deficient CHO-K1 variant, with DGAT-1, DGAT-2 and ACAT inhibitors
row,Structure (SMILES),outcome
1,COc1c2ccoc2c(OC)c2oc(=O)ccc12,inactive
2,C=C[C@@]1(C)CCC2=C(C1)C(=O)CC1[C@](C)(C(=O)O)CCC[C@]21C (some centres undefined),inactive
3,COc1c(OC)c(OC)c2c(c1OC)c(=O)c1ccccc1n2C,inactive
4,COc1c2cc(c(O)c1OC)CCCCC(O)CCc1ccc(O)c-2c1 (centres undefined),inactive
5,Nc1c(O)cccc1C(=O)O,inactive
6,COc1cc(O)c2c(c1)C(=O)c1cc(C)cc(O)c1C2=O,inactive
7,O=C(O)CCc1c(O)ccoc1=O,inactive
8,CCCCCCCCCC(O)CC(CC(CC1CC=CC(=O)O1)OC(C)=O)OC(C)=O (centres undefined),inactive
9,COC(=O)CCC(=O)OC[C@]1(C)CCC[C@@]2(C)C3CC[C@]4(C)C=CC3(CCC12)C4 (some centres undefined),inactive
10,O=c1c(O)c(-c2ccccc2)oc2cc(O)cc(O)c12,inactive
11,COc1ccc(C2(O)c3ccccc3NC(=O)C2OC)cc1 (centres undefined),inactive
12,COc1cc(O)cc2c1C(=O)CC(c1ccccc1)O2 (centres undefined),inactive
13,COC1=C(C)C(=O)c2c(cc(O)c3c2OC(C)C3(C)CCC=C(C)C)C1=O (centres undefined),inactive
14,OC[C@H]1O[C@@H](Oc2ccccc2)[C@H](O)[C@@H](O)[C@@H]1O,inactive
15,Cn1c(=O)c2c(ncn2C)n(C)c1=O,inactive
16,C=CCC1=CC(OC)(C(C)Cc2ccc3c(c2)OCO3)C(OC)=CC1=O (centres undefined),inactive
17,C[C@@H]1O[C@@H](Oc2ccc(-c3coc4cc(O[C@@H]5O[C@@H](C)[C@H](O)[C@@H](O)[C@H]5O)ccc4c3=O)cc2)[C@H](O)[C@H](O)[C@H]1O,inactive
18,CC1=CCC(C(C)C)c2cc(C)c(O)cc21 (centres undefined),inactive
19,COc1cc(CC(C)C(C)Cc2ccc(O)c(O)c2)ccc1O (centres undefined),inactive
20,C/C=C/C(O)CC(=O)O (centres undefined),inactive

row,Structure (SMILES),outcome
1,C=CC(C)(O)CC[C@@]1(C)[C@H](C)CC[C@]2(C)[C@@H]1C[C@@H](O)[C@@H](O)[C@]2(C)O (some centres undefined),inactive
2,Cc1c(O)cc2c(c1O)C(=O)[C@@H](O)[C@H](c1ccc(O)c(O)c1)O2,inactive
3,C[C@@H]1CCC2C(C)(C)[C@H](O)CC[C@]2(C)[C@@]12Cc1c(O)cc3c(c1O2)CNC3=O (some centres undefined),inactive
4,COc1ccc(-c2coc3cc(O[C@@H]4O[C@H](CO)[C@@H](O)[C@H](O)[C@H]4O)ccc3c2=O)cc1,inactive
5,O=C(OCc1ccccc1)c1ccccc1,inactive
6,COc1cc(C(O)C(C)O)ccc1OC(C)Cc1cc(OC)c(OC)c(OC)c1 (centres undefined),inactive
7,C/C1=C\C[C@]2(C)C(=O)C(O)=C([C@H](C)CO)[C@H]2C/C=C(\C)[C@@H](O)CC/C(C)=C/CC1,inactive
8,O=C(/C=C/c1ccccc1)c1ccccc1O,inactive
9,CCCCc1c(CC=C(C)C)[nH]c(=O)c(C)c1O,inactive
10,C[C@@H]1O[C@@H](Oc2c(-c3ccc(O)c(O)c3)oc3cc(O)cc(O)c3c2=O)[C@H](O)[C@H](O)[C@H]1O,inactive
11,COC(=O)C(CO)NC(=O)c1cccc(O)c1O (centres undefined),inactive
12,Oc1cc(O)cc(/C=C/c2ccc(O)c(O)c2)c1,inactive
13,CC(O)C(O)/C=C/c1cccc(=O)o1 (centres undefined),inactive
14,C/C=C(/C)C(=O)Oc1c(OC)c(OC)cc2c1-c1c(cc(OC)c(OC)c1OC)C[C@](C)(O)[C@@H](C)C2,inactive
15,CC1CCC2(C)C(CC(O)C(O)C23CO3)C1(C)CCC1=CC(O)OC1=O (centres undefined),inactive
16,CC1C=CC2CCCCC2C1CCC1CC(O)CC(=O)O1 (centres undefined),inactive
17,C=C1C[C@]23C[C@H]4C5[C@]6(C)CC(=O)C[C@]57C(C2C(O)[C@H]1C(O)C37)N4C6 (some centres undefined),inactive
18,COc1ccc(-c2coc3cc(O)cc(O)c3c2=O)cc1,inactive
19,CC(=O)OC/C(=C\COc1cc(=O)oc2cccc(C)c12)CCC=C(C)C,inactive
